Results with a measured potency or affinity are listed apart.
test system: Staphylococcus aureus; settings: Concentration 32 ug.mL-1;; ASSAY_TEST Inhibition of Bacterial Growth; detection method Absorption (OD600); MEDIA CAMHB; plate type 384well; NBS; CORNING #3640; time 18 hr

SMILES	Inhibition [%]
Cc1nnc2ccc(S(=O)(=O)N(Cc3ccccc3Cl)c3cccc(F)c3)cn12	-1.06
CCOC(=O)C1CCN(c2nc3ccccc3n3c(=O)n(CC(=O)Nc4ccccc4F)nc23)CC1	2.72
Cc1cccc(NC(=O)Cn2nc3c(SCc4ccc(Cl)cc4)nccn3c2=O)c1C	13.84
CC(C)c1ccc(NC(=O)Cn2nc3c(N4CCCC4)nccn3c2=O)cc1	2.8
Cc1ccc(-c2cc3c4nn(CC(=O)NC5CCCC5)c(=O)n4ccn3n2)cc1C	-0.99
COc1cccc(-n2ccn3c(SCC(=O)Nc4ccc(Br)cc4)nnc3c2=O)c1	-2.74
CCc1nnc2c(S(=O)(=O)N(Cc3cc(F)cc(F)c3)c3ccc(C)cc3)cccn12	10.46
CCc1nnc2c(=O)n(CC(=O)Nc3ccc(C(C)C)cc3)c3ccccc3n12	12.36
CCCCN(CC)c1ccc2nnc(CCc3nc(-c4ccc(Br)cc4)no3)n2n1	6.29
COc1ccc(CNC(=O)CCc2nnc3ccc(-c4ccccc4)nn23)cc1OC	1.5
CCc1ccc(NC(=O)Cn2nc3ccc(SC(C)(C)C)nn3c2=O)cc1	4.76
CC(=O)c1cccc(NC(=O)Cn2nc3c(N4CCN(c5ccccc5C)CC4)nccn3c2=O)c1	17.73
O=C(Cn1nc2ccc(SC3CCCCC3)nn2c1=O)Nc1ccc2c(c1)OCO2	-7.41
CCOc1ccc(NC(=O)Cn2nc3ccc(-c4ccc(C)c(C)c4)nn3c2=O)cc1	3.86
Cc1ccc(Sc2nccn3c(=O)n(CC(=O)Nc4ccccc4C)nc23)c(C)c1	-3.06
CCOc1ccc(-n2ccn3c(SCC(N)=O)nnc3c2=O)cc1	8.32
COc1ccccc1NC(=O)Cn1nc2c3c4c(sc3ncn2c1=O)CCCC4	0.74
COc1ccc(OC)c(NC(=O)Cn2nc3c(Sc4ccccc4)nc4ccccc4n3c2=O)c1	6.17
CCc1nnc2c(SCC(=O)Nc3ccc(Cl)cc3)nc3ccccc3n12	15.07
COc1ccc(NC(=O)Cn2nc3ccc(SCc4ccc(Cl)cc4)nn3c2=O)cc1	-5.92

SMILES	Inhibition [%]
COc1ccc(-c2cc3c4nnc(SCC(=O)NCc5ccccc5)n4ccn3n2)cc1	-8.9
Cc1cc(C)c(NC(=O)Cn2nc3c(N4CCN(c5ccccc5)CC4)nccn3c2=O)c(C)c1	13.62
Cc1ccc(Nc2cc(C)n3c(=O)n(CCOc4ccc(F)cc4)nc3n2)cc1	8.99
COc1cc(NC(=O)C(C)Sc2nnc3c(=O)n(-c4ccc(C)c(C)c4)ccn23)cc(OC)c1 (stereo not given)	-0.67
O=C(Cn1nc2c3sc(N4CCCC4)nc3ncn2c1=O)Nc1ccccc1Br	3.7
CC(C)Cn1c(=O)c2sccc2n2c(=O)n(Cc3cccc(Br)c3)nc12	8.88
O=S(=O)(c1cccn2cnnc12)N(Cc1cccc(Cl)c1)c1ccc(F)cc1	-11.31
CCCNC(=O)Cn1nc2nc(Nc3ccc(F)cc3)ccn2c1=O	8.25
CCc1nnc2c(S(=O)(=O)N(Cc3cccc(C)c3)c3ccc(C(C)C)cc3)cccn12	20.56
CC(C)Cn1c(=O)c2sccc2n2c(=O)n(Cc3ccc(Cl)cc3)nc12	-2.34
N#Cc1ccc(NC(=O)CSc2nnc3c4cc(-c5ccc(F)cc5)nn4ccn23)cc1	5.96
Cc1cc(C)cc(Nc2nc(C)cc3nn(CC(=O)Nc4ccc(C)c(F)c4)c(=O)n23)c1	9.64
COc1cccc(-n2ccn3c(-c4ccc([N+](=O)[O-])cc4)nnc3c2=O)c1	5.77
Cc1cccc(CN(c2ccccc2)S(=O)(=O)c2cccn3c(C)nnc23)c1	5.16
Cc1nnc2c(=O)n(CC(=O)Nc3ccc(C(C)C)cc3)c3ccccc3n12	18.68
COc1cccc(CN(c2cccc(C)c2)S(=O)(=O)c2ccc3nnc(C)n3c2)c1	1.31
Cc1ccc(NC(=O)Cn2nc3c(SCc4ccc(Cl)cc4)nccn3c2=O)cc1F	5.52
COc1ccc(-c2cc3c4nnc(CCC(=O)NCc5ccc6c(c5)OCO6)n4ccn3n2)cc1	-1.19
CC(C)c1ccc(NC(=O)Cn2nc3c(SCc4ccccc4)nccn3c2=O)cc1	1.97
CCOC(=O)c1ccccc1NC(=O)Cn1nc2ccc(C(=O)Nc3ccc(OC)cc3)cn2c1=O	0.2

test system: Escherichia coli; settings: Concentration 32 ug.mL-1;; ASSAY_TEST Inhibition of Bacterial Growth; detection method Absorption (OD600); MEDIA CAMHB; plate type 384well; NBS; CORNING #3640; time 18 hr

SMILES	Inhibition [%]
Cc1nnc2ccc(S(=O)(=O)N(Cc3ccccc3Cl)c3cccc(F)c3)cn12	-5.9
CCOC(=O)C1CCN(c2nc3ccccc3n3c(=O)n(CC(=O)Nc4ccccc4F)nc23)CC1	-5.37
Cc1cccc(NC(=O)Cn2nc3c(SCc4ccc(Cl)cc4)nccn3c2=O)c1C	-3.65
CC(C)c1ccc(NC(=O)Cn2nc3c(N4CCCC4)nccn3c2=O)cc1	-0.46
Cc1ccc(-c2cc3c4nn(CC(=O)NC5CCCC5)c(=O)n4ccn3n2)cc1C	-0.5
COc1cccc(-n2ccn3c(SCC(=O)Nc4ccc(Br)cc4)nnc3c2=O)c1	-7.77
CCc1nnc2c(S(=O)(=O)N(Cc3cc(F)cc(F)c3)c3ccc(C)cc3)cccn12	-5.17
CCc1nnc2c(=O)n(CC(=O)Nc3ccc(C(C)C)cc3)c3ccccc3n12	0.11
CCCCN(CC)c1ccc2nnc(CCc3nc(-c4ccc(Br)cc4)no3)n2n1	-0.23
COc1ccc(CNC(=O)CCc2nnc3ccc(-c4ccccc4)nn23)cc1OC	-2.82
CCc1ccc(NC(=O)Cn2nc3ccc(SC(C)(C)C)nn3c2=O)cc1	-1.87
CC(=O)c1cccc(NC(=O)Cn2nc3c(N4CCN(c5ccccc5C)CC4)nccn3c2=O)c1	2.22
O=C(Cn1nc2ccc(SC3CCCCC3)nn2c1=O)Nc1ccc2c(c1)OCO2	-17.56
CCOc1ccc(NC(=O)Cn2nc3ccc(-c4ccc(C)c(C)c4)nn3c2=O)cc1	-6.73
Cc1ccc(Sc2nccn3c(=O)n(CC(=O)Nc4ccccc4C)nc23)c(C)c1	-8.99
CCOc1ccc(-n2ccn3c(SCC(N)=O)nnc3c2=O)cc1	3.76
COc1ccccc1NC(=O)Cn1nc2c3c4c(sc3ncn2c1=O)CCCC4	-4.22
COc1ccc(OC)c(NC(=O)Cn2nc3c(Sc4ccccc4)nc4ccccc4n3c2=O)c1	-0.83
CCc1nnc2c(SCC(=O)Nc3ccc(Cl)cc3)nc3ccccc3n12	2.66
COc1ccc(NC(=O)Cn2nc3ccc(SCc4ccc(Cl)cc4)nn3c2=O)cc1	-10.26

SMILES	Inhibition [%]
COc1ccc(-c2cc3c4nnc(SCC(=O)NCc5ccccc5)n4ccn3n2)cc1	-21.63
Cc1cc(C)c(NC(=O)Cn2nc3c(N4CCN(c5ccccc5)CC4)nccn3c2=O)c(C)c1	-0.55
Cc1ccc(Nc2cc(C)n3c(=O)n(CCOc4ccc(F)cc4)nc3n2)cc1	-0.82
COc1cc(NC(=O)C(C)Sc2nnc3c(=O)n(-c4ccc(C)c(C)c4)ccn23)cc(OC)c1 (stereo not given)	-10.24
O=C(Cn1nc2c3sc(N4CCCC4)nc3ncn2c1=O)Nc1ccccc1Br	-11.75
CC(C)Cn1c(=O)c2sccc2n2c(=O)n(Cc3cccc(Br)c3)nc12	-2.43
O=S(=O)(c1cccn2cnnc12)N(Cc1cccc(Cl)c1)c1ccc(F)cc1	-14.45
CCCNC(=O)Cn1nc2nc(Nc3ccc(F)cc3)ccn2c1=O	-13.63
CCc1nnc2c(S(=O)(=O)N(Cc3cccc(C)c3)c3ccc(C(C)C)cc3)cccn12	-0.18
CC(C)Cn1c(=O)c2sccc2n2c(=O)n(Cc3ccc(Cl)cc3)nc12	0.89
N#Cc1ccc(NC(=O)CSc2nnc3c4cc(-c5ccc(F)cc5)nn4ccn23)cc1	-4.2
Cc1cc(C)cc(Nc2nc(C)cc3nn(CC(=O)Nc4ccc(C)c(F)c4)c(=O)n23)c1	-0.61
COc1cccc(-n2ccn3c(-c4ccc([N+](=O)[O-])cc4)nnc3c2=O)c1	-8.12
Cc1cccc(CN(c2ccccc2)S(=O)(=O)c2cccn3c(C)nnc23)c1	-11.12
Cc1nnc2c(=O)n(CC(=O)Nc3ccc(C(C)C)cc3)c3ccccc3n12	-2.69
COc1cccc(CN(c2cccc(C)c2)S(=O)(=O)c2ccc3nnc(C)n3c2)c1	-6.19
Cc1ccc(NC(=O)Cn2nc3c(SCc4ccc(Cl)cc4)nccn3c2=O)cc1F	0.08
COc1ccc(-c2cc3c4nnc(CCC(=O)NCc5ccc6c(c5)OCO6)n4ccn3n2)cc1	5.34
CC(C)c1ccc(NC(=O)Cn2nc3c(SCc4ccccc4)nccn3c2=O)cc1	-7.26
CCOC(=O)c1ccccc1NC(=O)Cn1nc2ccc(C(=O)Nc3ccc(OC)cc3)cn2c1=O	-8.03

Source: ChEMBL document CHEMBL4513146, “CO-ADD screening of Karazin Kharkiv National University (Ukraine) compounds”
